Sampled rows, rich in hits. Any-hit rate of the full collection: about 6.7%.
Pf Dd2 growth: blocks growth of Plasmodium falciparum Dd2 parasites | P. falciparum Dd2 growth, SYBR Green, 72 h; active compounds read low | activity change, % at 10 µM | actives 2.3% (n = 94,000); in the data active = activity change below about -80%; inconclusive = no clear call, values can overlap the other calls
C diff HTS: inhibitors of Clostridium difficile growth; actives 0.25% (n = 86,000); Clostridium difficile clinical isolate growth, OD600, 24 h; active compounds read low; growth activity, negative = inhibition, % at 16 µg/mL (by protocol);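 active = mean growth activity at or below -80% and every replicate also at or below -80%; inconclusive = mean at or below -80% but some replicate above -80%; inactive = mean growth activity above -80%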
T cruzi growth-1: inhibitors of T. cruzi proliferation; T. cruzi beta-gal in NIH3T3, GalScreen luminescence, 90 h; inhibition, % at 8.34 µM; actives 5.9% (n = 77,000);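 active = mean inhibition above about 93%, with at least 55% of replicates each passing it, limit read from the data, passing the limit was not always enough; inconclusive = only one of those two conditions holds; inactive = neither condition holds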
T cruzi growth-2: inhibitors of T. cruzi proliferation; AID 651739; shares compounds with T cruzi growth-1; actives 72% (n = 5,600); T. cruzi beta-gal in NIH3T3, GalScreen luminescence, 90 h; inhibition, % at 8.35 µM;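 active = mean replicate inhibition above about 95% and at least 55% of replicates individually reaching it, limit read from the data; inconclusive = only one of the two criteria is met; inactive = neither criterion is met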
T cruzi growth-3: inhibitors of T. cruzi proliferation. inhibition, % at 2.09 µM. AID 651740. actives 21% (n = 5,600). shares compounds with T cruzi growth-1. T. cruzi beta-gal in NIH3T3, GalScreen luminescence, 90 h;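 active = mean inhibition above about 95%, with at least 55% of replicates also reaching it, limit read from the data; inconclusive = meets just one of the two conditions; inactive = meets neither condition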
3T3 cytotox: NIH/3T3 (mouse) viability loss | shares compounds with T cruzi growth-1 | NIH/3T3 viability, CellTiter-Glo ATP luminescence, 90 h | cytotoxicity (signal decrease), % at 8.35 µM | actives 14% (n = 5,600) | AID 651742;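 active = mean signal decrease across replicates above about 35% based on untreated-well scatter, with enough replicates individually passing, limit read from the data; inconclusive = no rule stated though some were filed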
NIH3T3 tox 2: NIH/3T3 (mouse) viability loss | shares compounds with T cruzi growth-1 | NIH/3T3 viability, CellTiter-Glo ATP luminescence, 90 h | inhibition, % at 24.9 µM | actives 56% (n = 5,600) | AID 651744;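 active = mean loss of cell viability signal at or above a set limit, and enough replicates individually reaching it; inconclusive = meets only the mean limit or only the replicate share; inactive = meets neither condition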
Of the large screens only hits and unclear results are named; the others gave an inactive call (follow-up assays come after a bar, where shown); ! = not active in a repeat.

O=C(C[C@H]1CC[C@@H]2[C@H](COC[C@@H](O)CN2Cc2cccc(Cl)c2)O1)NCC1CCCCC1	T cruzi growth-1 111 (no result: Pf Dd2 growth) | T cruzi growth-2 inactive | T cruzi growth-3 inactive | 3T3 cytotox inactive | NIH3T3 tox 2 inactive
C[C@H](CO)N1C[C@H](C)[C@H](CN(C)Cc2ccccn2)Oc2cc(C#C[C@@H](C)O)ccc2S1(=O)=O	none
C[C@@H]1CN([C@H](C)CO)C(=O)c2cc(NC(=O)Nc3ccc(C(F)(F)F)cc3)ccc2O[C@@H](C)CCCCO[C@@H]1CN(C)S(=O)(=O)c1cn(C)cn1	none
C[C@H](CO)N1C[C@H](C)[C@H](CN(C)S(=O)(=O)c2ccc(F)cc2)OCCCC[C@H](C)Oc2ccc(NC(=O)Nc3cccc4ccccc34)cc2C1=O	none
C[C@H](O)C#Cc1cnc2c(c1)C(=O)N([C@@H](C)CO)C[C@H](C)[C@H](CN(C)C(=O)CC1CC1)O2	none (no result: Pf Dd2 growth)
COc1ccc2c3c(n(C)c2c1)[C@@H](CO)N(C(=O)Nc1cccc(F)c1)CC31CN(C)C1	none (no result: T cruzi growth-1)
Cc1noc(C)c1NC(=O)N(C)C[C@@H]1Oc2ccc(NC(=O)CCC(F)(F)F)cc2C(=O)N([C@H](C)CO)C[C@H]1C	none
CCCN1[C@H](C(=O)N[C@@H](C)c2ccccc2)[C@@H](CO)[C@@H]2Cn3c(ccc(-c4cccc(F)c4)c3=O)[C@@H]21	T cruzi growth-1 108 (no result: Pf Dd2 growth) | T cruzi growth-2 97 | T cruzi growth-3 inactive | 3T3 cytotox inactive | NIH3T3 tox 2 68
CCCNC(=O)N1[C@H](C#N)[C@H](c2ccc(C#Cc3ccc(F)cc3)cc2)[C@@H]1CO	Pf Dd2 growth -86.6, T cruzi growth-1 inconclusive | T cruzi growth-2 101.3 | T cruzi growth-3 112.5 | 3T3 cytotox inactive | NIH3T3 tox 2 inactive
C[C@@H]1CCCCO[C@H](CN(C)S(=O)(=O)c2cccs2)[C@H](C)CN([C@@H](C)CO)C(=O)c2cc(NC(=O)NC3CCCCC3)ccc2O1	Pf Dd2 growth -84, T cruzi growth-1 100 | T cruzi growth-2 105 | T cruzi growth-3 inactive | 3T3 cytotox inactive | NIH3T3 tox 2 inactive
C[C@H]1CN([C@@H](C)CO)C(=O)c2cc(-c3cccc(F)c3)cnc2O[C@@H]1CN(C)S(=O)(=O)c1cccc(F)c1	none (no result: C diff HTS)
CCCC#Cc1ccc2c(c1)O[C@H](CN(C)C(=O)C1CC1)[C@@H](C)CN([C@@H](C)CO)S2(=O)=O	none
CC(=O)N(C)C[C@H]1Oc2ncc(C#CCC3CCCC3)cc2C(=O)N([C@@H](C)CO)C[C@H]1C	none
O=C([C@H]1[C@H](CO)[C@H]2Cn3c(ccc(/C=C/c4ccccc4)c3=O)[C@@H]1N2)N1CCCCC1	none
COc1ccc2c3c(n(C)c2c1)[C@H](CO)N(Cc1ccccc1Cl)CC31CCN(C(=O)CC2CC2)CC1	none (no result: T cruzi growth-1)
Cc1ccc(-c2ccc([C@H]3[C@H]4CN(C(=O)c5ccc(F)cc5)CCCCN4[C@H]3CO)cc2)cc1	T cruzi growth-1 101.9 | T cruzi growth-2 103.2 | T cruzi growth-3 inactive | 3T3 cytotox inactive | NIH3T3 tox 2 103.2
CC(=O)N1C[C@H]2[C@@H](c3ccccc31)[C@@H](CO)N2C(=O)c1ccc(F)cc1	none
C[C@@H]1CN([C@H](C)CO)C(=O)c2cc(NC(=O)CCCCCC(=O)Nc3ccccc3N)ccc2O[C@@H]1CN(C)C(=O)Nc1ccc2c(c1)OCO2	none
O=C(C[C@H]1CC[C@H]2[C@@H](COC[C@H](O)CN2Cc2ccccc2F)O1)NCc1ccccc1F	none
COc1ccccc1NC(=O)N1CC[C@@H]2[C@H]1c1cc(-c3ccccc3)ccc1N(C)[C@@H]2CO	none
C[C@@H]1CN([C@H](C)CO)C(=O)Cc2cc(NC(=O)Nc3cccc4ccccc34)ccc2O[C@H]1CN(C)S(=O)(=O)c1ccc(Cl)cc1	none
COc1cccc(-c2ccc3c(c2)[C@@H]2[C@@H](CCN2S(=O)(=O)c2ccc(F)cc2)[C@@H](CO)N3C)c1	none
CO[C@H]1CN(C)C(=O)c2cc(NC(C)=O)ccc2OC[C@@H](C)N(C(=O)c2ccncc2)C[C@H]1C	none
C[C@@H]1CN([C@H](C)CO)C(=O)c2cc(NS(=O)(=O)c3ccc(Cl)cc3)ccc2O[C@@H]1CN(C)Cc1ccc(-c2ccccc2)cc1	T cruzi growth-1 inconclusive | T cruzi growth-2 98 | T cruzi growth-3 inactive | 3T3 cytotox 92 | NIH3T3 tox 2 105
CNC[C@H]1OCCCC[C@H](C)Oc2ccc(NC(=O)CCC(F)(F)F)cc2C(=O)N([C@H](C)CO)C[C@@H]1C	none
C[C@H](CO)N1C[C@H](C)[C@H](CN(C)C(=O)c2ccccn2)Oc2cc(C#Cc3ccc(F)cc3)ccc2S1(=O)=O	T cruzi growth-1 119! | T cruzi growth-2 99 | T cruzi growth-3 inactive | 3T3 cytotox inactive | NIH3T3 tox 2 inactive
O=C(C[C@@H]1C[C@H]2c3cc(NC(=O)Nc4ccccc4)ccc3O[C@H]2[C@H](CO)O1)NC1CCCC1	none
CN1C(=O)c2cc(NC(=O)c3cccc(C(F)(F)F)c3)ccc2OC[C@@H]2O[C@@H](CC(=O)O)CC[C@@H]21	none (no result: Pf Dd2 growth)
C[C@@H]1CN([C@H](C)CO)C(=O)Cc2cc(NC(=O)Cc3cn(C)c4ccccc34)ccc2O[C@@H]1CN(C)Cc1ccccc1	T cruzi growth-1 99.6 | T cruzi growth-2 103.9 | T cruzi growth-3 inactive | 3T3 cytotox inactive | NIH3T3 tox 2 40.2
Cc1noc(C)c1S(=O)(=O)Nc1cccc2c1O[C@@H](CN(C)C(=O)Nc1ccc(F)cc1)[C@@H](C)CN([C@@H](C)CO)C2=O	none
CO[C@@H]1CN(C)C(=O)c2cc(NC(=O)c3nc4ccccc4s3)ccc2OC[C@@H](C)N(Cc2cccnc2)C[C@H]1C	none (no result: C diff HTS, T cruzi growth-1)
O=C(c1cccnc1)N1C[C@H]2[C@@H](c3ccccc31)[C@@H](CO)N2C(=O)C1CCCCC1	none
Cc1ccc(S(=O)(=O)N(C)C[C@@H]2Oc3cc(-c4cccc(F)c4)ccc3S(=O)(=O)N([C@@H](C)CO)C[C@H]2C)cc1	T cruzi growth-1 124 | T cruzi growth-2 102 | T cruzi growth-3 107 | 3T3 cytotox 48 | NIH3T3 tox 2 55
C[C@H]1CN([C@@H](C)CO)C(=O)Cc2cc(NC(=O)c3ccncc3)ccc2O[C@@H]1CN(C)CC1CCCCC1	none
COCC(=O)Nc1ccc2c(c1)OC[C@@H](C)N(Cc1cc(F)ccc1F)C[C@H](C)[C@H](OC)CN(C)C2=O	none (no result: C diff HTS)
C[C@H](CO)N1C[C@H](C)[C@H](CN(C)S(=O)(=O)c2ccccc2)Oc2ccc(NC(=O)Nc3ccc(C(F)(F)F)cc3)cc2C1=O	none
C[C@@H]1CN([C@H](C)CO)C(=O)c2cc(C#Cc3ccc(F)cc3)cnc2O[C@H]1CN(C)S(C)(=O)=O	none
